# Bioassay records (PubChem)
# HTT aggregate: mutant huntingtin aggregation inhibition; PC12 HttQ103-GFP aggregates, Acumen cytometry, 40 h; Potency, µM (series often up to 46.1 µM), without a hit: top-dose activity change, negative = inhibition, usual class: inhibitors; 1.1% of 220,000 active; active means well fitted curve in the direction sought with a large enough effect; inconclusive means small, poorly fitted or top-dose-only effect, or another doubt; inactive means no such curve, though single readings can be large; an effect the other way counts as inactive or inconclusive; further: on the % scale 0 is the no-effect control and ±100 the full control effect; nearly all actives have a fitted effect of over 60% in size
#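 Aggregates are detected as GFP objects 1–25 µm with signal 6 STDEV over background in lysates of induced PC12 cells. These carry Huntingtin exon 1 with 103 glutamines fused to GFP under an ecdysone promoter; compounds titrated.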
# HTT cytoprotect: protects HTT-Q103 PC12 cells, measured by ATP; PC12 HTT-Q103 induced, cytoprotection, ATP luminescence, 40 h; Potency, µM (highest dose often 56.4 µM), without a hit: cytoprotection (ATP increase), hits mostly activators; 0.14% of 230,000 active; AID 1471; active means well fitted curve in the direction sought with a large enough effect; inconclusive means small, poorly fitted or top-dose-only effect, or another doubt; inactive means no such curve, though single readings can be large; an effect the other way counts as inactive or inconclusive; further: % of control where 0% means no effect; nearly all actives have a fitted effect of over 45% in size
#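 Compounds were screened for protection of PC12 cells against cell death after tebufenozide induction (100 nM final) of mutant Huntingtin exon 1 (Q103) fused to GFP.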
# ALDH1A1 block: ALDH1A1 (human) enzyme inhibition. P00352. Purified ALDH1A1, NADH fluorescence, propionaldehyde substrate. Potency, µM (doses to about 75.3 µM), for inactives: at the highest dose activity, negative = inhibition, actives largely listed as inhibitors. 7.3% of 220,000 active;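 further: plate controls were no enzyme wells and a reference inhibitor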
# Target sequence (P00352 whole entry, looked up): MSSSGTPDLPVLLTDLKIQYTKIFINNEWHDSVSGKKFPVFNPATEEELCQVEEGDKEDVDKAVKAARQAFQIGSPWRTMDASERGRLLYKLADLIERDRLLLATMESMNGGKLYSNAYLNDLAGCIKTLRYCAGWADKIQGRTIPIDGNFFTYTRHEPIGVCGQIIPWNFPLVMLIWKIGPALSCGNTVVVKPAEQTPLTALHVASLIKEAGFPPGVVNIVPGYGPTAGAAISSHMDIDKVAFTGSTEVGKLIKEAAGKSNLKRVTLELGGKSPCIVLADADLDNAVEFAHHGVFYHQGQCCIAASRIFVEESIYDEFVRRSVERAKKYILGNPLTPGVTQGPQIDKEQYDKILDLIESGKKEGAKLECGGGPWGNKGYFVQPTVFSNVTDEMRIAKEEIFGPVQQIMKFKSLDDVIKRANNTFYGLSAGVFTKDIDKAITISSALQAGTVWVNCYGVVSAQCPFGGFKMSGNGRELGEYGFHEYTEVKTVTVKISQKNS
# HPGD block: HPGD (human) dehydrogenase inhibition. P15428. purified HPGD, NADH fluorescence kinetic, PGE2 substrate. Potency, µM, without a hit: at the highest dose activity change, negative = inhibition, usual class: inhibitors. 4.3% of 150,000 active. AID 894; further: on the % scale 0 is the no-effect control and ±100 the full control effect
# Target sequence (P15428 whole entry, looked up): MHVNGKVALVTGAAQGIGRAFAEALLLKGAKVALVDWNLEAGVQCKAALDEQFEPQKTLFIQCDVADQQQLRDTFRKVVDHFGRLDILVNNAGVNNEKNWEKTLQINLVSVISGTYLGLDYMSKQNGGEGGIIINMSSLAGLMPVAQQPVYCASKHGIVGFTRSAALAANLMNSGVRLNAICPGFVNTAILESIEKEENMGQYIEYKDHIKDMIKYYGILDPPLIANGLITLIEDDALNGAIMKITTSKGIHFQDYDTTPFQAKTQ
#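 NADH formation kinetics: reaction with 30 uM PGE2 and 1 mM NAD+ (final), 20 nM enzyme, Tris-HCl pH 8 with Tween 20, after 15 min compound preincubation at room temperature. Fluorescence change, last versus first of five reads.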
# Lamin A splicing: LMNA splicing modulation | HeLa LMNA splicing GFP/RFP minigene ratio, 48 h | Potency, µM (highest dose often 46.1 µM), inactives show at the highest dose ratio change, negative = inhibition, actives largely listed as inhibitors | 0.01% of 200,000 active; active means well fitted inhibition curve with a large enough effect in the signal ratio, with a control signal flat, not every such curve was filed as active; inconclusive means small, poorly fitted or top-dose-only effect, or effect the other way, or a change in a side signal; the % refers to the signal ratio; further: on the % scale 0 is the no-effect control and ±100 the full control effect
#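 Read-out is the ratio of GFP to DsRed2 object intensity, acquired by 488 nm laser-scanning cytometry on HeLa lamin A-EGFP minigene reporter cells. Compound incubation 48 hrs at 37 °C in Opti-MEM with 2% FBS; DMSO 0.5% final.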
# * = called active by the depositor; ? = inconclusive; / = not tested or not shown; [ ] = remark or other dose. The list is not random: actives were taken first. Their share in the collection is about 8.8%. Unless noted, the call rests on the fitted dose curve; in most records, active means well fitted inhibition curve with a large enough effect (not every such curve was filed as active); inconclusive means small, poorly fitted or top-dose-only effect, or another doubt; inactive means no such curve, though single readings can be large or run the other way. Potency means the concentration at half of the fitted maximal effect.
SMILES,HTT aggregate,HTT cytoprotect,ALDH1A1 block,HPGD block,Lamin A splicing
COCCn1c(SCCOc2ccccc2)nc2ccccc2c1=O,5.4%[9.22 µM],-52.9%,-12.9%,/,?
O=C1C[C@@H](O)[C@@H](O)[C@H]2[C@@H]3C(=O)N(Cc4ccccc4)C(=O)[C@@H]3CC[C@H]12,/,-9.4%[10 µM],-1.2%[13.5 µM],/,/
N#C/C(=C/c1ccc(Sc2nc3ccccc3[nH]2)o1)c1cccc(F)c1,?,0.9%,?,?,?
CCOC(=O)N(C)OC(=O)Nc1ccc(Cl)c(Cl)c1,-29.7%,-7.3%,3.98µM*,?,13.5%
O=C(O)c1[nH]c2ccc(Br)cc2c1CCN1C(=O)c2cccc([N+](=O)[O-])c2C1=O,-13.8%[9.22 µM],-5.6%[10 µM],31.6µM*,/,/
O=C(NCCc1csc2nc(-c3ccccc3F)nn12)c1ccco1,/,/,/,/,10.2%[46 µM]
Cc1cccc(NC(=O)c2ccc([N+](=O)[O-])s2)c1C,0.5%,1.3%[10 µM],0.891µM*,-11.2%,?
CCCN(CCC)C(=O)c1ccc2c(=O)n(Cc3ccco3)c(=S)[nH]c2c1,16.1%,-22.0%[10 µM],25.1µM*,/,?
CN(c1ccccc1)c1nc2ccsc2c(=O)s1,-17.3%,-39.1%,-15.7%,28.2µM*,6.3%
CC(C)(C)c1ccccc1NC(=S)NC1CCCCC1,-18.2%,-34.4%,-1.4%,/,?
CCSc1nc(-c2ccccc2)c(C#N)c(=O)[nH]1,-7.5%,-11.6%,?,28.2µM*,-9.7%
COc1ccc2c(c1)-c1nc(/N=C/c3ccc(O)cc3)sc1CC2,-7.6%,-37.4%[10 µM],4.47µM*,-26.3%,-5.1%
CC(=O)c1cc(F)c(N2CCCCCC2)cc1C,-10.0%,15.1%[10 µM],7.9%,-21.9%,-1.5%
CC(C)(C)C1CCc2[nH]nc(C(=O)O)c2C1 (stereo not given),-7.7%,3.55µM*,-0.8%,-18.8%,0.7%
Cc1ccccc1CSc1nnc(C)c(=O)[nH]1,-6.5%,-16.0%,?,?,-0.9%
C=CC[C@@H]1[C@H](O)CC[C@@]2(C)[C@H]1CC[C@@H]1[C@@H]2CC[C@]2(C)C([C@H](C)CCCC(C)C)CC[C@@H]12 (stereo not given in full),/,-4.6%,9.3%,/,/
Cc1cc(C)c(O)c(N)c1,10.5%[9.22 µM],8.4%[10 µM],25.1µM*,/,?
CCN(CC)C(=O)c1ccc(COc2ccccc2Br)o1,?,-52.1%,?,?,-5.3%
CS(=O)(=O)N1CCC2(CCCN(C(=O)Nc3ccccc3)C2)CC1,/,-60.0%,13.2%,-7.5%,/
CCN(CC)C(=O)Cn1ncc2c([nH]c3ccccc32)c1=O,/,/,/,/,9.0%[46 µM]
O=C(Oc1ccccc1/C=C\C(=O)c1cc2ccccc2o1)c1ccccc1,?,13.4%[0.074 µM],11.2µM*,-23.5%,-13.2%
CCn1nnc(NC(=O)c2ccc(C(C)(C)C)cc2)n1,?,-21.2%,-13.2%,-13.0%,7.0%
O=C1CCCN1CCC1CCN(C2CC(=O)N(c3ccc(F)cc3)C2=O)CC1 (stereo not given),16.7%,-12.5%,12.6µM*,-6.2%,2.9%
O=C(CC(c1ccccc1)C1CCCCC1=O)c1ccco1 (stereo not given),-14.3%,42.6%[10 µM],?,?,0.9%
Cc1ccccc1/C=N/NC(=O)Cn1cnc([N+](=O)[O-])n1,18.7%,-12.9%[10 µM],7.9%,1.5%,14.3%
SMILES,HTT aggregate,HTT cytoprotect,ALDH1A1 block,HPGD block,Lamin A splicing
O=c1c(/C=N/O)c(Nc2ccccc2)nc2ccccn12,-3.7%[9.22 µM],-13.3%,?,0.562µM*,4.8%
Cc1cc(C)cc(-n2cnc3cc(C(=O)O)ccc32)c1,-4.1%,-1.9%,-5.4%,15.8µM*,3.8%
COc1cc(NC(=O)c2ccccc2Cl)c(OC)cc1NC(=O)CN1CCCCC1,8.0%[9.22 µM],-14.2%[10 µM],9.4%,/,/
Brc1ccc2[nH]c3c(c2c1)CCC3,24.3%[9.22 µM],25.0%[10 µM],-1.0%,/,/
O=C(Cn1nnc(-c2ccccc2F)n1)Nc1ccc(C(=O)N2CCOCC2)cc1,21.7%,4.5%[10 µM],-1.0%,39.8µM*,4.3%
Cc1cc(=O)c2c(O)c3c(O)cc(=O)c4c3c3c(cc(O)c1c23)C(C)(C)C=4O,3.16µM*,-253.4%,1.2%,-11.7%,/
CC1=C(C(=O)NCc2ccccc2F)C2(CCCCC2)OC1=O,/,/,/,/,8.2%[46 µM]
CCOC(=O)c1c(-c2ccc(OC)cc2)nc2nonc2c1N,?,0.708µM*,8.6%,0.0%,-11.6%
N#Cc1cccc(NC(=O)CN2NS(=O)(=O)c3ccccc3C2=O)c1,16.5%,12.4%[10 µM],-10.9%,15.8µM*,-0.3%
Cc1ccc(NC(=O)CC2SC3=NCCN3C2=O)cc1 (stereo not given),-8.9%,26.3%[1.9 µM],3.55µM*,-13.3%,-1.8%
O=C(COC(=O)c1ccccc1Br)NCCN1C(=O)CSC1=O,10.1%,0.9%,14.1µM*,/,-21.3%[46 µM]
CSc1ncc(C(=O)NCc2ccc(C)cc2)c(C)n1,/,/,/,/,-9.1%[46 µM]
C=CCN1C(c2ccc(OCC)cc2)=CS/C1=C(\C#N)c1nnc2n1CCCCC2,?,-7.1%[1.9 µM],14.1µM*,28.2µM*,?
Cn1c(C(=O)Nc2ccc(OC(F)(F)F)cc2)cc2c(=O)n3ccccc3nc21,/,/,/,/,5.5%[46 µM]
Cc1onc(-c2ccccc2)c1C(=O)/C=C/N(C)C,-10.3%[9.22 µM],-8.9%[10 µM],0.8%,/,/
Cc1c(Cl)c([N+](=O)[O-])nn1CCCC(=O)Nc1sc2c(c1C#N)CCC2,-0.4%,-3.2%[10 µM],12.6µM*,?,-12.6%
CC1(C)CC(=O)C(CC2=C(O)CC(C)(C)CC2=O)C(=O)C1,11.8%,-14.4%,11.2µM*,-8.1%,7.1%
Cc1ccc(C(=O)Oc2csc(=S)n2C(=O)c2ccc(C)cc2)cc1,-15.1%,9.7%,3.55µM*,5.01µM*,-3.9%
S=c1[nH]nc(-c2ccco2)n1/N=C/c1ccccc1Cl,-11.1%,-14.3%[10 µM],10µM*,/,-8.0%
COc1ccc(C2C(C#N)=C(SC)NC3=C2C(=O)CC(C)(C)C3)cc1 (stereo not given),-13.0%,-1.8%,14.1µM*,-21.9%,4.0%
O=C1CCCC=C1[C@H](O)CCCCBr,/,-4.1%[10 µM],-4.4%[13.5 µM],/,/
COc1ccc(C(=O)c2ccccc2)c2c(O)ccc(C(=O)c3ccccc3)c12,3.55µM*,1.0%,2.0%,-26.2%,?
O=C(c1ccco1)N1CCN(S(=O)(=O)c2ccc(Br)s2)CC1,-2.1%,7.1%,8.91µM*,?,-10.7%
CC(C)Cc1cc(C(=O)Nc2sc3c(c2C#N)CCC3)no1,-17.7%,-4.4%,22.4µM*,?,-28.8%
O=S(=O)(c1ccccc1)N1CCC2(CCN(c3cccc(-c4ccccc4)c3)CC2)CC1,/,-8.4%,?,?,/
